Assay results taken from PubChem BioAssay AID2685 (National Center for Advancing Translational Sciences (NCATS), 2010).
The campaign covered roughly 320,000 compounds. About 2,100 (0.66%) were called active. Inconclusive results (about 53%) are left out. The call rests on the fitted dose curve; in most records, active means well fitted inhibition curve with a large enough effect in the signal ratio, with a control signal flat (not every such curve was filed as active); inconclusive means small, poorly fitted or top-dose-only effect, or effect the other way, or a change in a side signal; inactive means flat fitted curve, though single readings scatter; the % refers to the signal ratio. Many of the other results were omitted from the sample, so actives are more common in it than they were.

Assay: qHTS Assay for Lipid Storage Modulators in Drosophila S3 Cells;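 on cell number change: cells counted by Cell Tracker Red CMTPX staining in the red channel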; on lipid storage change, negative = inhibition: on the % scale 0 is the no-effect control and ±100 the full control effect
Conditions: BODIPY lipid droplet fluorescence, 18-24 h, cells fed with added oleic acid; cell number change: measured here: cell count max response; series mostly up to 46.1 µM; lipid storage change, negative = inhibition: at the top concentration
Procedure, shortened: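 Drosophila S3 cells loaded with oleic acid (400 uM, as added) and compounds at several concentrations; lipid droplets imaged by 488-nm laser-scanning cytometry, 500–530 nm intensity and object ratio to cell channel. Percent activity normalized to 20 uM Triacsin C.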
Potency means the concentration at half of the fitted maximal effect.

Row | Structure (SMILES) | outcome | cell number change [%] | Potency | lipid storage change, negative = inhibition
1 | CCOc1ccc(NC(=S)N2C3CCCC2CC(NC(=O)C2CC2)C3)cc1 (stereo not given) | inactive | 11.2 |  | 
2 | CN(C)S(=O)(=O)N(CCN1CCOCC1)Cc1ccccc1F |  | 6.57 | 9.2 µM (active) | 
3 | Cn1c(=O)c2c(nc(SCC(=O)N3CCCCCC3)n2C)n(C)c1=O | inactive | 8.11 |  | 
4 | COc1ccc(C2=NOC(C(=O)Nc3ccc4c(c3)OCO4)C2)cc1 (stereo not given) | inactive | 14.2 |  | 
5 | CC1=[N+]([O-])C(C)(C)CC(C)(C)c2ccccc21 |  | -21.9 | 25.9 µM (active) | 
6 | O=C(O)c1ccc(NS(=O)(=O)c2cc(Cl)ccc2Cl)cc1 |  | 3.91 |  | -4.19% (inactive)
7 | CC(C)=CC(=O)O[C@@H]1Cc2cc3ccc(=O)oc3cc2OC1(C)C | inactive | -1.68 |  | 
8 | N#Cc1nc(Cc2ccccc2)oc1N1CCCC1 |  | -9.44 |  | -16.8% (inactive)
9 | C=C(C)C1CC=C(C)/C(=N\NC(=O)CCC(=O)Nc2ccc(C)c(C)c2)C1 (stereo not given) |  | 1.45 |  | -0.891% (inactive)
10 | N#Cc1ccccc1COC(=O)c1cc(=O)c2ccccc2o1 |  | 7.26 |  | -3.23% (inactive)
11 | CC(C)C(=O)N=c1sc2cccc(F)c2n1C |  | 19.6 |  | 21.4% (inactive)
12 | O=[N+]([O-])c1cccc(OCCN2CCC(Cc3ccccc3)CC2)c1 | inactive | 10.2 |  | 
13 | CCOc1ccc(C2C(C(=O)c3cccs3)=C(O)C(=O)N2CCN2CCOCC2)cc1 (stereo not given) |  | 7.61 |  | -0.573% (inactive)
14 | O=C(Cc1ccc([N+](=O)[O-])cc1)NC(C(=O)O)C(O)c1cccc([N+](=O)[O-])c1 (stereo not given) |  | -5.25 |  | 19.1% (inactive)
15 | CC(C)(C)c1nc(SCC(=O)Nc2ccc3c(c2)OCCO3)c2ccccc2n1 |  | -25.4 | 18.4 µM (active) | 
16 | COc1ccc(CNC(=O)CN2C(=O)NC(C)(c3cccc4ccccc34)C2=O)cc1OC (stereo not given) |  | -4.84 | 18.4 µM (active) | 
17 | CCc1ccc(OCC(=O)N(C)CCC#N)c(Br)c1 | inactive |  |  | 
18 | N#C/C(=C\c1ccc(OCc2ccccc2)cc1)C(=O)Nc1ccc(C(=O)O)cc1 |  | 12.2 | 20.6 µM (active) | 
19 | CC(=O)NC(Cc1ccccc1)C(=O)OCC(=O)c1ccc(F)cc1 (stereo not given) |  |  |  | -27.4% (inactive)
20 | Cc1cccc(NC(=O)c2cccc(N3C(=O)CCC3=O)c2)c1 | inactive | -21.8 |  | 
21 | O=C(CC12CC3CC(CC(C3)C1)C2)Nc1c(F)cccc1F |  | -17.2 |  | -2.56% (inactive)
22 | CC(C)(C)c1cc(C(=O)NNc2ccc(OC(F)(F)F)cc2)n(Cc2ccccc2)n1 |  | 8.19 |  | 4.79% (inactive)
23 | Cc1noc(C)c1S(=O)(=O)N1CCC(C(=O)Nc2ccc(OC(F)(F)F)cc2)CC1 |  | -15.1 | 18.4 µM (active) | 

Row | Structure (SMILES) | outcome | cell number change [%] | Potency | lipid storage change, negative = inhibition
24 | Cc1nnc(SCc2ccc(F)cc2)s1 |  | -1.22 | 2.06 µM (active) | 
25 | CCOc1ccc(CNc2ccc(N3CCCC3)cc2)cc1 | inactive |  |  | 
26 | O=C(O)c1c(-n2cccc2)sc2c1CCCC2 |  | 1.31 |  | 11.6% (inactive)
27 | COc1ccc(NC2CCCN(C(=O)CCOc3ccccc3)C2)cc1 (stereo not given) | inactive | 2.67 |  | 
28 | CCc1noc(C)c1C(=O)OCC(=O)c1ccccc1OC |  | -12.4 |  | -18.6% (inactive)
29 | CCOC(=O)N1CCN(C(=O)c2oc3ccc(S(=O)(=O)N4CCCCC4)cc3c2C)CC1 |  |  |  | 14% (inactive)
30 | Cc1ccc(S(=O)(=O)C2(C(=O)N3CCN(c4cc(C)ccc4C)CC3)CC2)cc1 |  |  |  | 6.15% (inactive)
31 | O=S(=O)(NC1CC1)c1ccc(S(=O)(=O)N2CCC3(CC2)OCCO3)cc1 |  | 0.569 |  | 10.1% (inactive)
32 | CCc1ccc(NC(=O)CSc2nc(-c3ccc(C)cc3)nc3c2Cc2c(CO)cnc(C)c2O3)cc1 |  | -9.8 |  | -8.05% (inactive)
33 | c1ccc(Cc2ccc(OCCn3ccnc3)cc2)cc1 |  | -8.07 | 3.66 µM (active) | 
34 | COc1ccccc1CNS(=O)(=O)c1c(C)[nH]c(C)c1C(=O)N1CCCCC1 |  | -19.3 | 18.4 µM (active) | 
35 | COc1ccccc1NC(=O)C(C)NS(=O)(=O)c1ccc(F)cc1 (stereo not given) |  | 6.54 |  | 2.58% (inactive)
36 | CCCN(CCC)S(=O)(=O)c1cc(CN2C(=O)c3cccnc3C2=O)ccc1OC |  | 9.22 |  | 24.4% (inactive)
37 | Cn1ccs/c1=N\C(=O)Nc1cccc(Cl)c1 |  | 1.31 |  | 11.8% (inactive)
38 | Cc1[nH]c(C)c(S(=O)(=O)Nc2ccc(OC(F)(F)F)cc2)c1C(=O)N1CCCCC1 |  | -12.7 | 4.11 µM (active) | 
39 | COc1ccc(Br)cc1C(=O)O |  | 9.36 |  | -3.81% (inactive)
40 | CC(=O)NCCC(=O)Nc1nc(-c2c[nH]c3ccccc23)cs1 |  | -1.21 | 14.6 µM (active) | 
41 | COc1ccc(-c2csc3ncn(-c4ccccc4)c(=O)c23)cc1OC |  | -7.4 |  | 1.51% (inactive)
42 | O=C(/C=C/c1ccc([N+](=O)[O-])cc1)c1ccco1 |  | -5.18 |  | 1.8% (inactive)
43 | Clc1ccc(N2CCN(c3cnc4ccccc4n3)CC2)cc1 | inactive | -5.19 |  | 
44 | COc1ccc(C(=O)Nc2cc3c(cc2OC)CCCC3)cc1Br | inactive | -12.7 |  | 
45 | COc1ccccc1N1CCN(C(=O)c2c(C)cc(=O)oc2C)CC1 | inactive | -3.57 |  | 
46 | O=c1[nH]c(=O)n(Cc2ccc(Oc3ccccc3)cc2)cc1Br |  | 18.3 | 18.4 µM (active) | 

Row | Structure (SMILES) | outcome | cell number change [%] | Potency | lipid storage change, negative = inhibition
47 | O=C(c1nc2ccccn2c1CNCCCn1ncc2ccccc21)N1CCOCC1 |  | 25.5 |  | 7.24% (inactive)
48 | Cc1cc(NC(=O)CSc2ncnc3sc(C)c(C)c23)no1 | inactive |  |  | 
49 | Cc1cc(=O)[nH]c(SCC2(O)C3CC4CC(C3)CC2C4)n1 (stereo not given) |  | -7.4 | 29.1 µM (active) | 
50 | Cc1nc2c(n1O)CCC/C2=N\O |  | -1.11 |  | 7.07% (inactive)
51 | CC(=O)N1CC2(NC(=O)c3ccccc3N2)c2ccccc21 (stereo not given) |  | 1.06 |  | -3.02% (inactive)
52 | COc1ccc(Cc2noc(CN3CCCN(Cc4ccc(F)cc4)CC3)n2)cc1OC | inactive | -12.5 |  | 
53 | CCOCCCNC(=O)CN1C(=O)c2cccc3cccc1c23 | inactive | -5.29 |  | 
54 | COCCOc1ccc(C(F)(F)F)cc1NC(=O)COC(=O)c1c(C)noc1C |  | -13.3 |  | -14% (inactive)
55 | CC(C)(C)c1ccc(C(=O)CCC(=O)NCc2ccccc2)cc1 |  | 6.25 | 14.6 µM (active) | 
56 | O=C(NCc1c(Cl)cccc1Cl)c1ccc2nnsc2c1 |  | 12.5 |  | 0.193% (inactive)
57 | CC(=O)c1cccc(NC(=O)CN(C2CCCCC2)S(C)(=O)=O)c1 | inactive |  |  | 
58 | COc1cccc(C(=O)NCc2nnc(SCC(=O)Nc3nccs3)n2-c2cccc(C)c2)c1 |  | -7.27 |  | 7.07% (inactive)
59 | Cc1cccc(NC(=S)NC2CCCC2)c1 |  | 10.6 |  | 17.3% (inactive)
60 | O=C(O)c1cccnc1C(=O)O |  | -2.7 |  | 2.1% (inactive)
61 | O=C(c1ccco1)N1CCN(S(=O)(=O)c2cccc([N+](=O)[O-])c2)CC1 |  | -1.91 |  | 28.6% (inactive)
62 | Cc1cc(NC(=O)CSc2nc(=O)n3cc(Cl)ccc3n2)no1 |  | 13.5 |  | 0.863% [at 0.0737 µM] (inactive)
63 | CCC(C(=O)Nc1ccc2c(c1)OCCO2)n1c(=O)[nH]c2ccccc2c1=O (stereo not given) | inactive | -11.6 |  | 
64 | COC(=O)c1cccc(-c2ccc(/C=N/N3C(=O)C4C5C=CC(C6CC56)C4C3=O)o2)c1 (stereo not given) |  | -7.37 |  | -10.1% (inactive)
65 | O=C1/C(=C\c2cccnc2)CN(Cc2ccccc2)C/C1=C\c1cccnc1 |  | -26.3 | 2.31 µM (active) | 
66 | COc1ccc(CCNC(=O)C2CCN(c3nn4c(=O)cc(C)nc4s3)CC2)cc1OC |  |  |  | -13.5% (inactive)
67 | O=C(NCCOC(=O)C1COc2ccccc2O1)C1COc2ccccc2O1 (stereo not given) |  |  |  | -28.4% (inactive)
